Data as given in PubChem BioAssay (NCATS).
Records with an inconclusive call do not appear. Calls of active or inactive are those of the source. Unless noted, the call rests on the fitted dose curve; in most records, active means well fitted inhibition curve with a large enough effect; inconclusive means small, poorly fitted or top-dose-only effect; inactive means flat fitted curve, though single readings scatter.

Tests used:
3D7 = test: qHTS profiling for inhibitors of Plasmodium falciparum proliferation (AID 504749); further: nearly all actives have a fitted effect of over 60% in size; conditions: P. falciparum in erythrocytes, SYBR Green DNA, 72 h; series mostly up to 28.7 µM
How it was run: (§1)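 Fluorescence of SYBR Green-bound parasite DNA, read at 485/535 nm, served as the growth measure. Infected erythrocytes were cultured with compound 72 h; artemisinin (0.29 uM) and DMSO wells defined the normalization range.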

7G8 = test: as above; conditions: P. falciparum in erythrocytes, SYBR Green DNA, 72 h; series mostly up to 28.7 µM
How it was run: as §1

AA1029 = test: as above; conditions: P. falciparum in erythrocytes, SYBR Green DNA, 72 h; series mostly up to 28.7 µM
How it was run: as §1

AS120 = test: as above; conditions: P. falciparum in erythrocytes, SYBR Green DNA, 72 h; series mostly up to 28.7 µM
How it was run: as §1

ATS189 = test: as above; conditions: P. falciparum in erythrocytes, SYBR Green DNA, 72 h; series mostly up to 28.7 µM
How it was run: as §1

ATS95 = test: as above; conditions: P. falciparum in erythrocytes, SYBR Green DNA, 72 h; series mostly up to 28.7 µM
How it was run: as §1

C2A = test: as above; conditions: P. falciparum in erythrocytes, SYBR Green DNA, 72 h; series mostly up to 28.7 µM
How it was run: as §1

CP185 = test: as above; conditions: P. falciparum in erythrocytes, SYBR Green DNA, 72 h; series mostly up to 28.7 µM
How it was run: as §1

CP191 = test: as above; conditions: P. falciparum in erythrocytes, SYBR Green DNA, 72 h; series mostly up to 28.7 µM
How it was run: as §1

CP192 = test: as above; conditions: P. falciparum in erythrocytes, SYBR Green DNA, 72 h; series mostly up to 28.7 µM
How it was run: as §1

CP194 = test: as above; conditions: P. falciparum in erythrocytes, SYBR Green DNA, 72 h; series mostly up to 28.7 µM
How it was run: as §1

CP201 = test: as above; conditions: P. falciparum in erythrocytes, SYBR Green DNA, 72 h; series mostly up to 28.7 µM
How it was run: as §1

CP203 = test: as above; conditions: P. falciparum in erythrocytes, SYBR Green DNA, 72 h; series mostly up to 28.7 µM
How it was run: as §1

CP211 = test: as above; conditions: P. falciparum in erythrocytes, SYBR Green DNA, 72 h; series mostly up to 28.7 µM
How it was run: as §1

CP215 = test: as above; conditions: P. falciparum in erythrocytes, SYBR Green DNA, 72 h; series mostly up to 28.7 µM
How it was run: as §1

[1] = qHTS for identification of novel therapeutic agents for treatment of microphthalmiaassociated transcription factor (MiT) renal cell carcinoma (RCC) (AID 1963991; calls by dose curve); conditions: CellTiter-Glo, 48 h; for z-score: stronger effect = lower value; for Potency: active = Z-AUC below -0.8 in all three lines
How it was run: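 Three TFE3-fusion RCC lines (UOK109, UOK124, UOK145), 500 cells/well in complete medium, were treated with MIPE 4.0 compounds for 48 hours at 37 C. Viability was by CellTiter-Glo luminescence, normalized to DMSO (100%) and empty wells (0%); curves fitted over 11 concentrations.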

[2] = TFE3-RCC UOK109 viability, measured here: UOK109 Z-AUC
[3] = TFE3-RCC viability, measured here: UOK124 Z-AUC
[4] = TFE3-RCC viability, measured here: UOK145 Z-AUC
Potency means the concentration at half of the fitted maximal effect.

## COc1ccc2c(c1OC)C(=O)OC2[C@H]1c2c(cc3c(c2OC)OCO3)CCN1C (some centres not stated)
3D7
  Potency: inactive
7G8
  Potency: inactive
AA1029
  Potency: inactive
AS120
  Potency: inactive
ATS189
  Potency: inactive
ATS95
  Potency: inactive
C2A
  Potency: inactive
CP185
  Potency: inactive
CP191
  Potency: inactive
CP192
  Potency: inactive
CP194
  Potency: inactive
CP201
  Potency: inactive
CP203
  Potency: inactive
CP211
  Potency: inactive
CP215
  Potency: inactive

## C[C@H](O)[C@@H]1C(=O)N2C(C(=O)O)=C(S[C@@H]3CN[C@H](CNS(N)(=O)=O)C3)[C@@H](C)[C@@H]12
[1]; [2]
  z-score: -0.714
[1]; [3]
  z-score: 0.967
[1]; [4]
  z-score: -1.41

## CN[C@@H]1C[C@H]2O[C@@](C)([C@H]1OC)n1c3ccccc3c3c4c(c5c6ccccc6n2c5c31)C(=O)N[C@H]4O
[1]; TFE3-RCC UOK109 viability
  Potency: 1480 nM (active)
[1]; [2]
  z-score: -1.4
[1]; [3]
  z-score: -2.32
[1]; [4]
  z-score: -1.88

## CC(=O)[C@]1(O)Cc2c(O)c3c(c(O)c2[C@@H](O[C@H]2C[C@H](N)[C@@H](O)[C@H](C)O2)C1)C(=O)c1ccccc1C3=O
[1]; TFE3-RCC UOK109 viability
  Potency: 332 nM (active)
[1]; [2]
  z-score: -1.95
[1]; [3]
  z-score: -1.91
[1]; [4]
  z-score: -1.45

## C[C@H]1C[C@H]2[C@@H]3CCC4=CC(=O)C=C[C@]4(C)[C@@H]3C(=O)C[C@]2(C)[C@@]1(O)C(=O)CO
[1]; [2]
  z-score: 0.188
[1]; [3]
  z-score: 0.279
[1]; [4]
  z-score: 1.74

## CCCCCCCCCCCC(CC1OC(=O)C1CCCCCC)OC(=O)C(CC(C)C)NC=O (configuration not stated)
[1]; [2]
  z-score: 0.558
[1]; [3]
  z-score: -0.129
[1]; [4]
  z-score: 0.669
3D7
  Potency: 1120 nM (active)
7G8
  Potency: 2510 nM (active)
AA1029
  Potency: 447 nM (active)
AS120
  Potency: 316 nM (active)
ATS95
  Potency: 794 nM (active)
C2A
  Potency: 562 nM (active)
CP185
  Potency: 708 nM (active)
CP191
  Potency: 562 nM (active)
CP192
  Potency: inactive
CP194
  Potency: 9530 nM (active)
CP201
  Potency: inactive

## CCOc1cc2ncc(C#N)c(Nc3ccc(OCc4ccccn4)c(Cl)c3)c2cc1NC(=O)C=CCN(C)C
[1]; TFE3-RCC UOK109 viability
  Potency: 16.6 nM (active)
[1]; [2]
  z-score: -2.6
[1]; [3]
  z-score: -0.947
[1]; [4]
  z-score: -1.43

## N#CC(=C(O)c1ccc(Cl)cc1Cl)c1nc2cc(Cl)ccc2c(=O)[nH]1
[1]; [2]
  z-score: 0.465
[1]; [3]
  z-score: 1.29
[1]; [4]
  z-score: 0.266

## CC(=O)C1=C(O)C=C2Oc3c(C(C)=O)c(O)c(C)c(O)c3C2(C)C1=O (configuration not stated)
[1]; [2]
  z-score: 0.861
[1]; [3]
  z-score: 0.834
[1]; [4]
  z-score: -0.166

## OCCN1C[C@H](O)[C@@H](O)[C@H](O)[C@@H]1CO
[1]; [2]
  z-score: 0.705
[1]; [3]
  z-score: 0.522
[1]; [4]
  z-score: 1.03

## C#C[C@]1(O)CC[C@@H]2[C@@H]3CCC4=CC(=O)CC[C@@H]4[C@H]3CC[C@@]21CC
[1]; [2]
  z-score: 0.12
[1]; [3]
  z-score: -0.0153
[1]; [4]
  z-score: -0.174

## Cc1ccc(O)c(C(CCN(C(C)C)C(C)C)c2ccccc2)c1 (configuration not stated)
[1]; [2]
  z-score: 0.603
[1]; [3]
  z-score: 0.794
[1]; [4]
  z-score: 0.77

## O=C1NC(=O)[C@@H](c2cn3c4c(cccc24)CCC3)[C@H]1c1c[nH]c2ccccc12
[1]; TFE3-RCC UOK109 viability
  Potency: 935 nM (active)
[1]; [2]
  z-score: -1.28
[1]; [3]
  z-score: -0.931
[1]; [4]
  z-score: -1.11

## CC(=O)OCC(=O)[C@@]12N=C(C)O[C@H]1C[C@H]1[C@@H]3CCC4=CC(=O)C=C[C@]4(C)[C@@H]3[C@@H](O)C[C@@]12C
[1]; [2]
  z-score: 0.415
[1]; [3]
  z-score: 0.48
[1]; [4]
  z-score: 2.44

## COc1cccc2c1C(=O)c1c(O)c3c(c(O)c1C2=O)C[C@@](O)(C(C)=O)C[C@H]3O[C@H]1C[C@H](N)[C@H](O)[C@H](C)O1
[1]; TFE3-RCC UOK109 viability
  Potency: 296 nM (active)
[1]; [2]
  z-score: -1.65
[1]; [3]
  z-score: -2.33
[1]; [4]
  z-score: -1.35

## C=C1C[C@@]2(O)O[C@@]3(C[C@H]2C(C)C)[C@H](C)CC[C@H]13
[1]; [2]
  z-score: 0.729
[1]; [3]
  z-score: 0.339
[1]; [4]
  z-score: 0.0529

## COc1cc2c(Nc3ccc(Cl)c(Cl)c3F)ncnc2cc1OCC1C[C@@H]2CN(C)C[C@H]2C1
[1]; TFE3-RCC UOK109 viability
  Potency: 9350 nM (active)
[1]; [2]
  z-score: -3.52
[1]; [3]
  z-score: -1.85
[1]; [4]
  z-score: -1.7

## OCC(O)C(O)C(O)CO (configuration not stated)
[1]; [2]
  z-score: 0.353
[1]; [3]
  z-score: 0.172
[1]; [4]
  z-score: 0.47
3D7
  Potency: inactive
7G8
  Potency: inactive
AA1029
  Potency: inactive
AS120
  Potency: inactive
ATS189
  Potency: inactive
ATS95
  Potency: inactive
C2A
  Potency: inactive
CP185
  Potency: inactive
CP191
  Potency: inactive
CP192
  Potency: inactive
CP194
  Potency: inactive
CP201
  Potency: inactive
CP203
  Potency: inactive
CP211
  Potency: inactive
CP215
  Potency: inactive

## CCN(CC)CCNC(=O)c1c(C)[nH]c(C=C2C(=O)Nc3ccc(F)cc32)c1C
[1]; TFE3-RCC UOK109 viability
  Potency: 34000 nM (active)
[1]; [2]
  z-score: -1.15
[1]; [3]
  z-score: -1.68
[1]; [4]
  z-score: -1.38

## CCc1cnn2c(NCc3ccc[n+]([O-])c3)cc(N3CCCC[C@@H]3CCO)nc12
[1]; TFE3-RCC UOK109 viability
  Potency: 59 nM (active)
[1]; [2]
  z-score: -2.34
[1]; [3]
  z-score: -1.76
[1]; [4]
  z-score: -1.93

## NC(=O)c1ncn([C@@H]2O[C@H](CO)[C@@H](O)[C@@H]2O)c1O
[1]; [2]
  z-score: 0.702
[1]; [3]
  z-score: 0.298
[1]; [4]
  z-score: 0.0692

## CC(C)(C)[C@H](NC(=O)c1ccc(N)c(Cl)c1)C(=O)N1CCC[C@@H]1C(=O)N[C@H](C#N)CC(=O)O
[1]; [2]
  z-score: 1.53
[1]; [3]
  z-score: 2.68
[1]; [4]
  z-score: 2.13
